Results reported in ChEMBL document CHEMBL3988442, “University of Dundee, Small-Polar-MMV Screening Library” (2021).
Hit rate of the full screen: of about 48,000 compounds, about 13,000 (27%) showed an effect of 50% or more. Some of the results follow.

Each compound was assayed on Wolbachia pipientis (assay: Anti-Wolbachia Cell-Based Screen). Conditions: 5 µM.
Assay type: functional
Set-up: scale not given: in the data most compounds retested in dose-response had high values

Going from `CC(C#N)CSc1ccccc1NCC(=O)NCc1ccccc1` (configuration not stated) to `CCCN(c1ccccc1C(=O)O)S(=O)(=O)c1cccc2cccnc12`, the “Percent Effect” value falls from 17.5% to -16.07%.

Going from `CCC1CN(C(=O)c2cc(C(C)=O)c(C)[nH]c2=O)CCN1C(C)C` (configuration not stated) to `CCOCCn1nc(C)cc1C(=O)N1CC[C@](C)(O)C(C)(C)C1`, the “Percent Effect” value rises from 0.5617% to 2.862%.

Compared with `CCCc1nc(N2CCC(CCO)CC2)c2cnn(C)c2n1`, `CCCc1nc(N2CCCC(CCOC)C2)c2cnn(C)c2n1` (configuration not stated) is higher in “Percent Effect” value: -6.253% for the first, 105.9% for the second.

First: CCc1nc(N2CCN(CCOC)CC2)c2cnn(C)c2n1
Second: COCCN1CCN(c2nc(C3CCCC3)nc3c2cnn3C)CC1
The “Percent Effect” value of the first is lower: 1.381% for the first, 8.561% for the second.

First: COCC1CCN(c2nc(C(C)(C)C)nc3c2cnn3C)C1 (configuration not stated)
Second: CCc1nc(N2CCCC(CCCOC)C2)c2cnn(C)c2n1 (configuration not stated)
The “Percent Effect” value of the first is lower: -4.471% for the first, 108.6% for the second.

First: Cc1noc([C@H]2C[C@H]3OCC[C@H]3N(Cc3ccc(F)cc3)C2)n1.O=C(O)C(F)(F)F
Second: O=C(Nc1cccnc1)[C@H]1CN(Cc2ccccn2)C[C@H]2OCC[C@@H]12.O=C(O)C(F)(F)F.O=C(O)C(F)(F)F
The “Percent Effect” value of the first is higher: 9.305% for the first, -14.96% for the second.

Going from `CCN(CC)C(=O)Cn1nc(C(C)C)c2cnn(C(C)(C)C)c2c1=O` to `CN(Cc1ncc(C(C)(C)C)o1)CC1CCCN1c1cccnn1` (configuration not stated), the “Percent Effect” value rises from 8.022% to 16.2%.

Compared with `C=C(C)CN(Cc1cccc(O)c1)C1CCC(O)CC1` (configuration not stated), `CCN(CCO)C(=O)C1CCC(=O)N(CCc2cccc(F)c2)C1` (configuration not stated) is lower in “Percent Effect” value: 3.823% for the first, -9.721% for the second.

Going from `CCc1nc2c(N3CCC4(CC3)CNC(=O)C4)ncnc2o1` to `CC(C)NC(=O)N1CCN(S(=O)(=O)C2CC2)CC2(CNC(=O)C2)C1` (configuration not stated), the “Percent Effect” value rises from 4.745% to 10.45%.

Going from `Cc1ncsc1C(=O)NC1CCN(Cc2cccnc2)CC1` to `c1cncc(CN2CCC(c3csc4nccn34)CC2)c1`, the “Percent Effect” value rises from 3.367% to 140.6%.

First: c1cc(CN2CCCC(c3ccnc4nccn34)C2)ccn1 (configuration not stated)
Second: c1cc(CN2CCC(c3ccnc4nccn34)C2)ccn1 (configuration not stated)
The “Percent Effect” value of the first is higher: 150% for the first, 128.4% for the second.

Compared with `Cc1cccc(CN2CCC(c3csc4nccn34)CC2)n1.O=CO`, `Cc1cccc(CN2CCC(c3nccn3CC(N)=O)CC2)n1` is lower in “Percent Effect” value: 151.3% for the first, -14.31% for the second.

Compared with `c1cncc(CN2CCC(c3n[nH]c(C4CC4)n3)CC2)c1`, `Clc1cccnc1N1CCC(C2CCN(Cc3cccnc3)CC2)C1` (configuration not stated) is lower in “Percent Effect” value: 10.48% for the first, -0.1569% for the second.

Going from `Cc1cccc(CN2CCC(NS(C)(=O)=O)CC2)n1` to `CCc1nccc(CN2CCCC(CNC(=O)c3occc3C)C2)n1` (configuration not stated), the “Percent Effect” value rises from -9.608% to 4.372%.

Compared with `c1cc(-c2cc(C3CCN(Cc4cncnc4)C3)ccn2)ccn1` (configuration not stated), `c1cncc(CN2CCC(c3ccnc4nccn34)C2)c1` (configuration not stated) is higher in “Percent Effect” value: -7.458% for the first, 122.6% for the second.

Going from `Fc1ccc(OCc2nnc([C@H]3CCN(Cc4ccncc4)C3)o2)cc1` to `Cn1c(Cn2ccnc2)nnc1C1CCCN(Cc2ccncc2)C1` (configuration not stated), the “Percent Effect” value falls from 12.6% to -0.06506%.

First: FC(F)(F)c1cc(C2CCCN(Cc3ccncc3)C2)n[nH]1 (configuration not stated)
Second: Cn1cc(CCC(=O)N2CCN(Cc3ccncc3)CC2)cn1
The “Percent Effect” value of the first is lower: -5.824% for the first, -1.736% for the second.

Compared with `Cc1ccc(C)c(S(=O)(=O)NCCNc2ccc(-n3cccc3)nn2)c1`, `Cc1cc(N(C)Cc2ncc[nH]2)nc(-c2ccccc2)n1` is lower in “Percent Effect” value: 14.81% for the first, 4.008% for the second.

Going from `C=C(C)CN(CC)S(=O)(=O)c1cccc(F)c1C#N` to `Cc1ncc(S(=O)(=O)N(CC(C)C)c2cccc(O)c2)s1`, the “Percent Effect” value rises from -7.097% to -3.046%.

First: O=C(Nc1cnccn1)[C@H]1COC[C@H]2CN(c3ncc(F)cn3)C[C@H]21
Second: CC(=O)N1CC(C)CN(C(=O)c2cnccn2)c2ccccc21 (configuration not stated)
The “Percent Effect” value of the first is lower: -11.52% for the first, 97.68% for the second.

Going from `CCN1CCN(C(=O)c2cnc(Cc3c(Cl)cccc3Cl)nc2O)CC1` to `CCn1cc(CN2CCCN(C(=O)CCc3ccccc3)CC2)cn1`, the “Percent Effect” value rises from 1.362% to 96.36%.

Going from `Clc1ccc(CN2CCC(C3CCN(Cc4cccnc4)CC3)C2)cc1` (configuration not stated) to `CN(Cc1ccc(-n2cccn2)cc1)C[C@@H]1CCCN2CCCC[C@H]12`, the “Percent Effect” value rises from -5.932% to 18.72%.

Compared with `c1ccc(CCN2CCCC(c3ccnc4nccn34)C2)cc1` (configuration not stated), `CCn1ccnc1CN(C)C1CCCN(CCc2ccccc2)C1` (configuration not stated) is lower in “Percent Effect” value: 130.1% for the first, 17.47% for the second.

Going from `c1ccc(CCN2CCCC(c3noc(C4CC4)n3)C2)cc1` (configuration not stated) to `O=C(CCO)N[C@H]1CN(CC2CCC2)C[C@@H]1c1ccccc1`, the “Percent Effect” value rises from -7.15% to 4.649%.

Going from `O=C(Cc1ccsc1)N1CCC(c2n[nH]c3nccnc23)CC1` to `O=C(Cc1ccsc1)N1CCCC(c2n[nH]c3nccnc23)C1` (configuration not stated), the “Percent Effect” value falls from 72.86% to -11.37%.

Going from `CC(=O)N1CCC(c2n[nH]c3nccnc23)CC1` to `COCC(=O)N1CCC(c2n[nH]c3nccnc23)CC1`, the “Percent Effect” value rises from 120.8% to 142.1%.

Going from `O=C(Cc1ccsc1)N1CCCC(c2n[nH]c3ncccc23)C1` (configuration not stated) to `CN(Cc1cccc(C(N)=O)c1)CC1CCCN1c1cccnn1` (configuration not stated), the “Percent Effect” value rises from 100.9% to 103.6%.

Going from `COCC(=O)N1CCC(c2nccn2CC2CC2)CC1` to `CN1CCC(c2nnc(CN3CCC(O)CC3)n2C)CC1`, the “Percent Effect” value rises from -30.12% to -6.188%.

First: O=C(NCCC(O)c1ccco1)c1ccco1 (configuration not stated)
Second: CC(=O)N1CC(C)CN(Cc2ccon2)c2ccccc21 (configuration not stated)
The “Percent Effect” value of the first is lower: -7.433% for the first, 7.641% for the second.

First: CCC(CC)NC(=O)c1cncc(Br)c1
Second: CCC(=O)c1ccc(OCC(=O)NC(C)Cc2cc(C)n[nH]2)cc1 (configuration not stated)
The “Percent Effect” value of the first is higher: 15.73% for the first, -9.204% for the second.

Going from `O=C(Nc1c(N2CCCC2)cccc1N1CCCC1)c1cnccn1` to `O=C(NCc1ccc(N2CCCC2)nc1)N1CCc2sccc2C1`, the “Percent Effect” value falls from -1.067% to -1.896%.

Going from `CCc1nc(C)ncc1C(=O)N1CC(C)CN(C)c2ccccc21` (configuration not stated) to `CC(=O)N1CC(C)CN(C(=O)c2cccnc2C)c2ccccc21` (configuration not stated), the “Percent Effect” value rises from -1.529% to 91.16%.

Compared with `CC1CN(C(=O)c2cscn2)c2ccccc2S1` (configuration not stated), `Cc1ncsc1C(=O)N1CC(C)Sc2ccccc21` (configuration not stated) is higher in “Percent Effect” value: -14.12% for the first, 0.6302% for the second.

Compared with `CC(=O)N1CC(C)CN(C(=O)c2cscn2)c2ccccc21` (configuration not stated), `CC1CN(C)c2ccccc2CN1C(=O)c1cscn1` (configuration not stated) is lower in “Percent Effect” value: 95.98% for the first, -10.99% for the second.

Going from `CN(C)C(=O)N1CC2(CCN(S(=O)(=O)C3CC3)CC2)c2ccccc21` to `CC(c1ccccc1Cl)N(C(=O)CSCC(N)=O)C1CC1` (configuration not stated), the “Percent Effect” value falls from -5.03% to -12.69%.

Going from `CCn1ccnc1CN(C)CC1CCCN1c1cccnn1` (configuration not stated) to `CN(Cc1cnn(C)c1)CC1CCCN1c1cccnn1` (configuration not stated), the “Percent Effect” value rises from 7.087% to 108.8%.

First: CN(Cc1ccc(-n2cccn2)cc1)CC1CCCN1c1cccnn1 (configuration not stated)
Second: CN(Cc1ccc(-n2ccnc2)cc1)CC1CCCN1c1cccnn1 (configuration not stated)
The “Percent Effect” value of the first is lower: 115.9% for the first, 126.9% for the second.

Going from `CN(Cc1ccccn1)CC1CCCN1c1cccnn1` (configuration not stated) to `CN(Cc1cccnc1)CC1CCCN1c1cccnn1` (configuration not stated), the “Percent Effect” value falls from 130% to -2.765%.

First: CN(Cc1nc(N)c2ccccc2n1)CC1CCCN1c1cccnn1 (configuration not stated)
Second: Cc1nc2ccccc2nc1CN(C)CC1CCCN1c1cccnn1 (configuration not stated)
The “Percent Effect” value of the first is lower: -0.6342% for the first, 5.031% for the second.

Compared with `Cc1cnc(CN(C)CC2CCCN2c2cccnn2)cn1` (configuration not stated), `Cc1nnc(CN(C)CC2CCCN2c2cccnn2)o1` (configuration not stated) is higher in “Percent Effect” value: -5.64% for the first, -3.082% for the second.

First: COc1ccc(CN(C)CC2CCCN2c2cccnn2)cc1F (configuration not stated)
Second: CN(CCc1ccncc1)CC1CCCN1c1cccnn1 (configuration not stated)
The “Percent Effect” value of the first is lower: 12.57% for the first, 116.4% for the second.

Compared with `CN(Cc1cnn(-c2ccccc2)n1)CC1CCCN1c1cccnn1` (configuration not stated), `CN(CC(=O)Nc1ccncc1)CC1CCCN1c1cccnn1` (configuration not stated) is lower in “Percent Effect” value: 15.2% for the first, 2.636% for the second.

First: Cc1noc(C)c1CN(C)CC1CCCN1c1cccnn1 (configuration not stated)
Second: CC(NCc1nnc2n1CCCC2)c1nc(-c2cccs2)no1 (configuration not stated)
The “Percent Effect” value of the first is higher: -0.05919% for the first, -0.8773% for the second.

Going from `CCCOc1cccc(NC(=O)NC2CCc3nc(C)nn3C2)c1` (configuration not stated) to `Cn1cc(C(=O)Nc2cccc(F)c2)ccc1=O`, the “Percent Effect” value rises from -22.59% to 0.158%.

First: O=C1CCCN1C1CCN(S(=O)(=O)CCOc2ccc(F)cc2)CC1
Second: O=C(NCc1nnc2n1CCCC2)N1CCc2ccccc2C1
The “Percent Effect” value of the first is lower: 0.4633% for the first, 5.135% for the second.

Compared with `O=C(NCc1nnc2n1CCCCC2)N1CCc2sccc2C1`, `O=C(NCc1nnc2n1CCCC2)N1CCc2sccc2C1` is higher in “Percent Effect” value: 8.039% for the first, 127.9% for the second.

Going from `CC(NCc1nnc2n1CCCC2)C(=O)N1CCc2sccc2C1` (configuration not stated) to `O=C(NCc1nnc2n1CCC2)N1CCc2sccc2C1`, the “Percent Effect” value falls from 124.2% to 90.24%.

First: O=C(NCc1nnc2n1CCCCC2)N1CCC2(CCCCC2)C1
Second: O=C(NCc1nnc2n1CCC2)N1CCC2(CCCCC2)CC1
The “Percent Effect” value of the first is lower: -0.2574% for the first, 10.88% for the second.

First: O=C(NCc1nnc2n1CCCCC2)N1CCc2ccccc2C1
Second: O=C(NCc1nnc2ccccn12)N1CCc2sccc2C1
The “Percent Effect” value of the first is higher: 97.78% for the first, -3.483% for the second.

Going from `CC(C)NC(=O)C1CCN(C(C)C(=O)N2CCc3sccc3C2)CC1` (configuration not stated) to `CCn1cc(CN2CCCN(C(=O)C3=NN(C)C(=O)CC3)CC2)cn1`, the “Percent Effect” value rises from -8.464% to 3.458%.

Compared with `CCn1cc(CN2CCCC3(CCC(=O)N(CCC(C)C)C3)C2)cn1` (configuration not stated), `CCn1cc(CN2CCCN(C(=O)CCN3CCCC3=O)CC2)cn1` is higher in “Percent Effect” value: -5.478% for the first, 112.3% for the second.

Compared with `CCn1cc(CN2CCCN(C(=O)CCn3cc(C)cn3)CC2)cn1`, `CCn1cc(CN2CCCN(C(=O)CCc3cnn(C)c3)CC2)cn1` is higher in “Percent Effect” value: 86.19% for the first, 103.4% for the second.

Compared with `CCn1cc(CN2CCCN(C(=O)C3(C#N)CCCCC3)CC2)cn1`, `CCn1cc(CN2CCCN(C(=O)CCCn3cncn3)CC2)cn1` is higher in “Percent Effect” value: -13.94% for the first, 2.568% for the second.

For `CCn1cc(CN2CCCN(C(=O)CCc3ccncc3)CC2)cn1`, the “Percent Effect” value was -3.575%.
